# Experimental data from PubChem BioAssay (NCI).
# This is part of a sample that, as a whole, favours compounds with a hit. Of some 83,000 tested, about 20% had one in any assay.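 Method: cells in 96-well plates; compound added at one concentration; 48 h incubation; percent growth measured; values under 10 scored active.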 Unmarked numbers belong to inactive results. Calls of active or inactive are those of the source.
# What was measured:
# Assay in all cases: NCI-60 one-dose screen, 48 h (100 = growth as untreated, 0 = no growth, -100 = all killed)
# NCI-H23 lung = conditions: 10 µM unless noted
# NCI-H226 lung = conditions: 10 µM unless noted
# NCI-H322M lung = conditions: 10 µM unless noted
# HOP-62 NSCLC = conditions: 10 µM unless noted
# NCI-H460 lung = conditions: 10 µM unless noted
# HOP-92 NSCLC = conditions: 10 µM unless noted
# NCI-H522 lung = conditions: 10 µM unless noted
# A549/ATCC NSCLC = conditions: 10 µM unless noted
# 786-0 renal = conditions: 10 µM unless noted
# COLO 205 colon = conditions: 10 µM unless noted
# DU-145 prostate = conditions: 10 µM unless noted
# K-562 leukemia = conditions: 10 µM unless noted
# MALME-3M melanoma = conditions: 10 µM unless noted
# MDA-MB-231 breast = conditions: 10 µM unless noted
# RXF 393 renal = conditions: 10 µM unless noted
# SF-268 CNS = conditions: 10 µM unless noted
# SF-295 CNS = conditions: 10 µM unless noted
# SF-539 CNS = conditions: 10 µM unless noted
# UACC-257 melanoma = conditions: 10 µM
# M14 melanoma = conditions: 10 µM unless noted
SMILES,growth (NCI-H23 lung),growth (NCI-H226 lung),growth (NCI-H322M lung),growth (HOP-62 NSCLC),growth (NCI-H460 lung),growth (HOP-92 NSCLC),growth (NCI-H522 lung),growth (A549/ATCC NSCLC),growth (786-0 renal),growth (COLO 205 colon),growth (DU-145 prostate),growth (K-562 leukemia),growth (MALME-3M melanoma),growth (MDA-MB-231 breast),growth (RXF 393 renal),growth (SF-268 CNS),growth (SF-295 CNS),growth (SF-539 CNS),growth (UACC-257 melanoma),growth (M14 melanoma)
COc1cc(/C=C/C(=O)c2ccccc2O)ccc1OCCCOc1cc2c(cc1OC)C(=O)N1CCC[C@H]1C=N2,3.19% (active),-3.94% (active),-10.6% (active),9.86% (active),-18.1% (active),-27.4% (active),-9.43% (active),6.93% (active),-44.8% (active),-3.82% (active),2.53% (active),76.3%,-73.1% (active),-20.6% (active),-44.6% (active),0.95% (active),-11% (active),-1.54% (active),,
Cc1cccc(-n2c(C)nc3ccc(NC(=O)NCCCl)cc3c2=O)c1,86.8%,95.3%,105%,96%,100%,86%,98.9%,101%,93.5%,104%,104%,112%,115%,111%,102%,95.1%,99.6%,99%,97.2%,
CSc1ccccc1C#C/C=C\C#Cc1ccccc1N1CCCC1=O,53.4%,62.5%,91.5%,60.2%,24.7%,40.7%,70.5%,63.2%,71.1%,65.2%,85.7%,14.7%,50%,51%,52.9%,56.6%,65.3%,55.1%,,
C=CCn1c(C)nc2ccc(Nc3nc(Nc4ccc(F)cc4)nc4ccccc34)cc21,56%,85.4%,85.5%,75.9%,63.4%,-0.386% (active),57.9%,52.1%,76.7%,43.7%,74.1%,21%,74.5%,73.8%,66.6%,66%,31.4%,73%,92.6%,45.2%
O=C1Nc2ccc(Br)cc2C1=N/C=c1\[nH]c(=O)/c(=C/c2ccc(Cl)cc2)s1,97.8%,98.3%,93.2%,84.1%,101%,83.2%,89.3%,85.3%,90.6%,102%,102%,81%,93.6%,88.6%,94.9%,95.2%,96.5%,90.7%,95.7%,101%
O=C(CCCn1c2c(sc3ccccc32)c(=O)n2nnc(-c3ccccc3)c12)NCCc1cnc[nH]1,23.4%,98.5%,-34.1% (active),-7.01% (active),-93.2% (active),-75.7% (active),-95.8% (active),-75.3% (active),-85.2% (active),-3.8% (active),-100% (active),78.7%,-76.1% (active),-47.2% (active),-66.9% (active),-48.9% (active),-42.6% (active),-97.3% (active),-7.05% (active),-80.6% (active)
COc1ccc(Cn2c(SC)nc(=O)n(Cc3ccc(Cl)cc3)c2=O)cc1,93.7%,106%,90.2%,94.6%,103%,90%,93.9%,87.9%,98.7%,98.8%,103%,92.6%,95.1%,99.4%,107%,94.1%,59.7%,106%,102%,
CC(=O)Oc1cccc(OC(C)=O)c1OC(C)=O,111%,97.8%,99.7%,92.1%,110%,106%,75.2%,72.6%,97.7%,107%,108%,100%,97.6%,98.9%,99.5%,105%,99.2%,99.5%,,
CC1Cc2c(N(C)C)ncnc2N(C)c2ccc(O)cc21 (stereo unspecified),92.8%,104%,96.5%,72.8%,97.7%,81.2%,49.1%,85.1%,81.4%,103%,101%,36.5%,89.5%,87.2%,95.2%,87.4%,91.8%,91.3%,,
COc1cc(Cn2c(SCC(=O)Nc3ccc(Cl)cc3)nc3ccccc3c2=O)cc(OC)c1OC,73%,39.1%,64.4%,54%,17.7%,-20.8% (active),40.9%,64.9%,-11% (active),92.9%,66.5%,45.7%,9.48% (active),49.3%,19.1%,46.5%,62.2%,-14% (active),73.8%,
O=C1c2ccccc2C(=O)c2c(N=Nc3sc(=O)[nH]c3S)cccc21,96.3%,110%,99%,99.3%,95.9%,92.9%,83.1%,98.1%,107%,98.9%,103%,78.5%,93.3%,97.1%,115%,97.3%,97.2%,107%,88.5%,96.2%
CN(C)c1ccc(/C=C\N=Nc2ccc(Br)cc2)cc1,79.8%,79.7%,77.9%,95.1%,51.2%,76.1%,37.9%,58.7%,57.3%,82.1%,45.8%,16.7%,86.5%,49.6%,108%,52.7%,29.1%,5.55% (active),87.5%,41.4%
COc1ccc(NC(=O)CSc2nc3ccccc3c(=O)n2-c2ccccc2C(F)(F)F)c(OC)c1OC,102%,102%,116%,78%,99.4%,77.3%,112%,98.3%,101%,102%,105%,94.5%,106%,89%,108%,100%,94.2%,94.7%,100%,
COc1c(NC[C@H]2OC(O)[C@H](O)[C@@H](O)[C@@H]2O)c(=O)c1=O (stereo partly specified),97%,98.3%,98%,102%,104%,95.6%,114%,94.2%,102%,112%,115%,96.4%,92.9%,106%,96.6%,102%,107%,94.1%,102%,108%
CN1CCN(c2ccc3cc(-c4nc5ccccc5[nH]4)c(=O)oc3c2)CC1,74.5%,89%,105%,98%,92.7%,58.9%,94.9%,90.3%,105%,92.4%,112%,43.7%,90.4%,80.2%,108%,105%,104%,93.5%,83.3%,88.8%
C=C1C(=O)O[C@H]2[C@H]1CC/C(COC(=O)NCc1cc(OC)cc(OC)c1)=C\CC[C@@]1(C)O[C@@H]21,20.8%,13.2%,73.4%,44.9%,34.9%,-21.6% (active),-52.7% (active),51.2%,-37.7% (active),-64.9% (active),-6.21% (active),3.43% (active),-44.1% (active),-5.09% (active),-41.9% (active),21.4%,81.4%,5.25% (active),,
